# Experimental data from PubChem BioAssay (NCI).
# Compounds without any hit were thinned out: in the full panel of roughly 83,000, 20% have a hit.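 Values shown are percent growth following 48 h exposure of cells in 96-well plates to a single concentration of compound; below 10 was considered active.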 Unmarked numbers belong to inactive results. Calls of active or inactive are those of the source.
# Tested on: HCC-2998 colon
# Assay: NCI-60 one-dose screen, 48 h (100 = growth as untreated, 0 = no growth, -100 = all killed)
# Settings: 10 µM unless noted
row,Compound,growth
1,CCN(CC)CCC(=O)c1ccc(OC)c2ccccc12,90.8%
2,COc1ccc(/C=C2\N=C3Sc4cc(Cl)ccc4C(=O)N3C2=O)cc1,118%
3,Nc1c(C(=O)Nc2ccccc2)sc2nc3c(cc12)CN(CCc1ccccc1)CC3,99%
4,CC(C)Oc1nc2c(c(=O)n(C)c(=O)n2C)n1C,101%

# Tested on: KM12 colon
# Assay: as above
# Settings: 10 µM unless noted
row,Compound,growth
1,OCC1C2C=CC(C2)C1CO (configuration not stated),106%
2,Fc1ccc(Cc2ccc(F)cc2)cc1,108%
3,O=c1ccc2cc3ccccc3cc2[nH]1,101%
4,COc1ccc(-c2nn(-c3ccccc3)cc2/C=C/C(=O)OCc2cn(-c3ccc(F)c(Cl)c3)nn2)cc1,93.9%
5,COc1ccccc1N1CCN(CCn2c(=O)c3c(c4ccccc4n3C)n(C)c2=O)CC1,103%
6,CCCCCCCCCCNC(=O)CCl,67.4%
7,N=S(=O)(NC(=O)c1ccc(Cl)cc1Cl)c1ccc(Br)s1 (configuration not stated),88.5%
8,CCOC(=O)/C=C/C(=O)[C@H](CC(C)C)NC(=O)[C@H](Cc1ccccc1)NC(=O)OCc1ccccc1,94.5%
9,COC1/C=C\OC2(C)Oc3c(C)c(O)c4c(O)c(c(CN(C)CCO)c(O)c4c3C2=O)NC(=O)/C(C)=C\C=C/C(C)C(O)C(C)C(O)C(C)C(OC(C)=O)C1C (configuration not stated),106%
10,COc1nc2c(cc1S(=O)(=O)c1ccccc1)CCc1c-2cnn1Cc1ccccc1,27.7%
11,O=S(=O)(NCCCNc1cc(-c2cn(-c3ccccc3)nc2-c2ccccc2)ccn1)c1ccc(C(F)(F)F)cc1,40.5%
12,N#CC1=C(N)Oc2c(ccc3ccccc23)C1c1cccs1 (configuration not stated),4.37% (active)
13,CCN(CC)CCCNc1cc(OC)cc2nc3cc(Cl)ccc3nc12,-51.4% (active)
14,O=C(CN1CCN(c2cc3c(cc2F)c(=O)c(C(=O)O)cn3C2CC2)CC1)Nc1nc(-c2ccc(Cl)cc2)cs1,21.8%
15,O=C1CC(c2nc3ccccc3[nH]2)CN1C1CCCCC1 (configuration not stated),107%
16,COc1cc(OC)c(/C=C/c2cc[n+](C)c3ccccc23)c(OC)c1,-19.9% (active)
17,CCN(CC)c1ccc(CNc2cc(C)nc3ccc(OC)cc23)cc1,28.4%
18,CCCCCN(CCCCC)CCC[C@@H](C)[C@H]1CC[C@H]2[C@@H]3[C@H](OCCCN)C[C@@H]4C[C@H](OCCCN)CC[C@]4(C)[C@H]3C[C@H](OCCCN)[C@]12C,22.5%
19,COc1cc(OC)c(/C=C/S(=O)(=O)Cc2ccc(OC)c(N)n2)c(OC)c1,12.9%

row,Compound,growth
1,CC(=O)C1=C(O)C=C2Oc3c(C(=O)/C=C/c4cc(C(F)(F)F)cc(C(F)(F)F)c4)c(O)c(C)c(O)c3[C@]2(C)C1=O,-46% (active)
2,Cc1cc(Nc2nc(N3CCOCC3)nc3ccccc23)n[nH]1,10.3%
3,COc1cc(OC)c(/C=C/C(=O)c2c(OC)cc(OC)cc2OC)c(OC)c1,9.29% (active)
4,c1ccc(CSc2ncnc3nc[nH]c23)nc1,106%
5,C=C(CN1CCN(c2cccc(C(F)(F)F)n2)CC1)c1ccc(C(=O)Nc2ccccc2N)cc1,-3.75% (active)
6,CN1CCOCCOCCOc2ccccc2NC(=O)c2nc(cnc2N)-c2ccc(cc2)S1(=O)=O,33.3%
7,COc1cc(/C=N/N(C)C)ccc1O,103%
8,O=C(/C=C/c1ccc(B(O)O)cc1)/C=C/c1ccc(B(O)O)cc1,-86.7% (active)
9,CCC(=O)OCc1cccc(OC)c1,108%
10,COc1cnc2c(c1)C(=O)c1c-2n(CCCBr)c(=O)c2cc([N+](=O)[O-])ccc12,1.44% (active)
11,C/C(=C(/c1ccc(O)cc1)c1ccc(OCCN2CCCC2)cc1)c1ccccc1,51.6%
12,CCCCCCCCCc1cc(CN2CCCCC2)c(O)c(CN2CCCCC2)c1,50.6%
13,CCCCN(CC)CCCCCCCCCCN1CCCc2cc(OC)ccc21,-1.91% (active)
14,COc1cc(NC(N)=NCC(C)(C)COc2ccc(C(F)(F)F)cc2)cnc1C#N,57.6%
15,COc1ccc2nc(NC(=O)c3cccnc3Nc3cc(OC)c(OC)c(OC)c3)sc2c1,11.9%
16,CCN(CC)CCC(=O)c1ccc(OC)c2ccccc12,81.8%
17,COc1ccc(/C=C2\N=C3Sc4cc(Cl)ccc4C(=O)N3C2=O)cc1,104%
18,Nc1c(C(=O)Nc2ccccc2)sc2nc3c(cc12)CN(CCc1ccccc1)CC3,98.8%
19,CC(C)Oc1nc2c(c(=O)n(C)c(=O)n2C)n1C,105%
